VACV mCherry inh: inhibitors of vaccinia virus infection (mCherry reporter signal); Vaccinia virus mCherry reporter infection, fluorescence; Potency, µM (highest dose often 36.5 µM), inactives show at the highest dose activity change, negative = inhibition, usual class: inhibitors; hit rate 0.63% among 310,000; AID 720579; calls by dose curve; tested in A549 cells; further: potency means the concentration at half of the fitted maximal effect; nearly all actives have a fitted effect of over 35% in size
HCMV inh: inhibitors of human cytomegalovirus. hit rate 4.5% among 410,000. HFF cells, HCMV-luciferase reporter, 72 h; hits give low values. activity change, negative = inhibition, % at 57.5 µM. AID 1259415; in the data active means activity change below about -60%; inconclusive means no clear call, values can overlap the other calls; inactive means above about -39%
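Compounds were evaluated in HFFs infected with an HCMV luciferase reporter virus (MOI 1 PFU/cell). Luciferase in lysates collected 72 h post infection served as the replication measure.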
Marburg entry inh: Marburg virus entry inhibition; Marburg virus pseudotyped entry inhibition, cell reporter; Potency, µM (top dose mostly 37.8 µM), for inactives: at the top dose activity change, negative = inhibition, most hits filed as inhibitors; hit rate 1.8% among 300,000; calls by dose curve; tested in HEK293 cells; further: potency means the concentration at half of the fitted maximal effect
VACV Venus inh: inhibitors of vaccinia virus (Venus reporter); Vaccinia virus Venus reporter expression, fluorescence; Potency, µM (highest dose often 36.5 µM), for the others: top-dose activity change, negative = inhibition, actives largely listed as inhibitors; hit rate 0.46% among 330,000; AID 720580; calls by dose curve; tested in A549 cells; further: potency means the concentration at half of the fitted maximal effect; nearly all actives have a fitted effect of over 30% in size
Lassa entry inh: blocks Lassa virus binding to or entry into cells; hit rate 1.2% among 300,000; Potency, µM (highest dose often 37.9 µM), inactives show at the top dose activity change, negative = inhibition, actives largely listed as inhibitors; Lassa virus pseudotype entry inhibition, cell reporter; calls by dose curve; tested in HEK293 cells; further: potency means the concentration at half of the fitted maximal effect; nearly all actives have a fitted effect of over 50% in size
FMDV antiviral: blocks foot and mouth disease virus. FMDV antiviral cell-based qHTS. Potency, µM (series often up to 57.9 µM), inactives show top-dose activity change, negative = inhibition, actives largely listed as inhibitors. hit rate 1.2% among 410,000; calls by dose curve; tested in HEK293T cells; further: read-out not given here; potency means the concentration at half of the fitted maximal effect; nearly all actives have a fitted effect of over 45% in size
Active calls of the source: *; i = inactive; ? = inconclusive; . = no result shown; ! = a repeat was not active; [ ] = another dose, or the depositor's remark. Sampled rows, rich in hits. Any-hit rate of the full collection: about 6.5%. On the % scale 0 is the no-effect control and ±100 the full control effect.

SMILES | VACV mCherry inh | HCMV inh | Marburg entry inh | VACV Venus inh | Lassa entry inh | FMDV antiviral
CCN1C=C(Cc2cccs2)C2=C(C1)C(c1cccs1)C(C#N)=C(N)O2 (stereo unspecified) | i | -36 | ? | -14% | -24% | 20µM*
COc1cccc(-n2c(SC)nnc2C2CCN(CCC(C)c3ccc(C)o3)CC2)c1 (stereo unspecified) | -16% | . | . | -5% | . | -18%
CC[n+]1c(-c2ccccc2)csc1Nc1c(C)n(C)n(-c2ccccc2)c1=O | . | -39 | . | . | . | -15%
COC(=O)C(CCSC)NC(=O)C1CCN(c2ncnc3c2nc2n3CCCCC2)CC1 (stereo unspecified) | i | -100* | . | -7% | 7%[46.1 µM] | 16%
Cc1ccc(S(=O)(=O)/N=C(/Nc2cccc3ccccc23)c2ccc(F)cc2)cc1 | -24% | ? | -9%[46.1 µM] | -15% | 2%[46.1 µM] | 60%
Nc1ccn(C2OC(COC(=O)C34CC5CC(CC(C5)C3)C4)C(O)C2O)c(=O)n1 (stereo unspecified) | 0.32µM* | -97* | -8% | ? | 4% | -12%
CC(Oc1ccccc1F)C(=O)Nc1ccc2ccccc2c1 (stereo unspecified) | ? | -77* | ? | 19% | ? | 14%
COc1cc2c(cc1OC)CN(c1ccc(-c3ccccc3OC)nn1)CC2 | -19% | . | ? | 1% | ? | 35µM*
CCNC(=O)/C(C#N)=C/c1c(N2CCN(c3ccccc3)CC2)nc2c(C)cccn2c1=O | -2% | 94 | -15% | -11% | ? | -18%
CC(=O)Nc1ccc(S(=O)(=O)NCCSCc2ccccc2Cl)cc1 | -15% | -84* | ? | ? | ? | -27%
COCC1CCCN(C(=O)c2cc(COc3ccc4ncccc4c3)on2)C1 (stereo unspecified) | -7% | -85* | ? | -15% | ? | ?
Cc1ccc(NC(=O)c2ccc(F)c(S(=O)(=O)NCCc3ccccc3)c2)cc1F | ? | -75* | . | -26% | ? | 2%
C[C@@H]1COc2cc(N3CCCCC3)ccc2S(=O)(=O)N1 | . | 9 | . | . | . | .
Cc1nc(-c2ccccn2)nc(N(C)c2ccccc2)c1Cl | . | -61* | . | . | . | -8%
CCOc1ccccc1NC(=O)CSc1nc2ccccc2c2nc(CCn3cncc3C)nn12 | -26% | -65* | . | ? | ? | -28%
O=C(Nc1cccc(NC(=O)c2ccccc2Cl)c1)c1cccs1 | -3% | -81* | -20% | -10% | -21% | 0%
CCN(CC)S(=O)(=O)c1ccc2c(c1)c(=O)c(C(=O)NCc1ccc3c(c1)OCO3)cn2C | . | . | 13% | . | 4% | .
COc1ccc2sc(N(CCCN(C)C)C(=O)c3ccc(S(=O)(=O)N4CCc5ccccc5C4)cc3)nc2c1 | ? | -98* | ? | 11µM* | 3.5µM* | 25µM*
CCCC(=O)NC(c1ccc(C)cc1)c1ccc2cccnc2c1O (stereo unspecified) | ? | . | 2.8µM* | ? | ? | -16%
CS(=O)(=O)c1ccc(-c2nccc3[nH]nc(-c4cccc(F)c4)c23)cc1 | . | -15 | . | . | . | .
COc1cccc(CNC(=O)CN2c3cccc4cccc(c34)S2(=O)=O)c1 | i | -88* | ? | -13% | 3% | 0%
CC(C)NC(=O)Nc1ccc2c(c1)C(=O)N([C@H](C)CO)C[C@H](C)[C@@H](CN(C)S(C)(=O)=O)O2 | i | -17 | . | -6% | . | -3%
[N-]=[N+]=Nc1nc2c(N)ncnc2n1C1OC(CO)C(O)C1O (stereo unspecified) | 8.9µM* | . | . | 13µM* | . | -29%
O=C(Nc1ccc([N+](=O)[O-])cc1Cl)c1cc(Cl)ccc1O | ? | -98* | 1.1µM* | ? | 1.3µM* | 6.3µM*!
Cc1ccc(-n2c(=O)c3c(C)c(C(=O)N(C)C)sc3n(CC(=O)N(C)c3ccccc3)c2=O)cc1C | -1% | 92 | . | -4% | 8%[46.1 µM] | -14%
SMILES | VACV mCherry inh | HCMV inh | Marburg entry inh | VACV Venus inh | Lassa entry inh | FMDV antiviral
Cn1c(=O)n(CC(=O)OCc2ccccc2)c(=O)c2c1nc1n2CCCN1C1CCCCC1 | . | -34 | ? | -18% | ? | 28µM*
COC(=O)[C@@H]1[C@@H](CO)[C@@H]2Cn3c(ccc(Br)c3=O)[C@H]1N2C(=O)CN(C)C | . | 19 | . | . | . | .
Cc1nc2ccc(NS(=O)(=O)c3c(C)c(C)cc(C)c3C)cc2s1 | ? | -61* | ? | ? | ? | 11%
C/C=C/C(=O)Nc1cccc(C2=NOC3(C2)C[C@@H](C(N)=O)N(C(=O)c2cc([N+](=O)[O-])cc([N+](=O)[O-])c2C)C3)c1 (stereo partly specified) | i | -74* | . | -10% | . | 3%
CC(C)=CCN1C(=O)[C@@]2(CC(C)=C[C@@H](COCc3ccccc3)O2)c2ccccc21 | . | . | 3%[14.2 µM] | . | ? | .
O=C(Cc1c(F)cccc1Cl)NNC(=O)c1ccc(Br)s1 | . | ? | . | . | . | 65%
O=C(NCCCCN1CCN(c2cccc(Cl)c2Cl)CC1)c1ccc2c(c1)Cc1ccccc1-2 | . | . | . | . | . | -12%
Oc1ccc(N=Cc2ccc(-c3cccs3)s2)cc1 | . | -21 | ? | . | ? | 3%
COc1ccc(N(C(=O)/C=C\C(=O)Nc2ccc(C)cc2)C(C(=O)NCc2ccco2)c2ccc(C)cc2)cc1 (stereo unspecified) | -13% | -30 | . | -18% | ? | -10%
CC1CCCN(c2nc3c(c(=O)[nH]c(=O)n3C)n2Cc2ccccc2Cl)C1 (stereo unspecified) | -23% | -82* | . | ? | . | -22%
CC(C)C(=O)N1CCN(c2ccc(NC(=O)c3cccs3)cc2)CC1 | i | 54 | -2%[46.1 µM] | -16% | -1% | -20%
O=C(c1ccc(Cl)c(S(=O)(=O)N2CCCC2)c1)N1CCN(c2ccc(F)cc2)CC1 | ? | -87* | ? | -27% | ? | ?
O=C(N/N=C/c1sc(N2CCOCC2)nc1-c1ccccc1)c1ccccc1Cl | -5% | 5 | 9%[46.1 µM] | -20% | ? | -16%
COc1cccc(N2CCN(C(=O)Cn3c(-c4cccs4)cc4ccccc43)CC2)c1 | -14% | 1 | . | -12% | -13%[46.1 µM] | -23%
c1cn(CCCNc2ncnc3sc4c(c23)CCC4)cn1 | . | ? | -17% | -16% | -1% | 0%
NC(N)=NC(=O)c1nc(Cl)c(N2CCCCCC2)nc1N | -20% | -22 | 7.1µM* | ? | ? | -14%
Cc1ccsc1C(=O)N(Cc1cc2cc3c(cc2nc1N1CCOCC1)CCC3)CC1CCCO1 (stereo unspecified) | -4% | . | . | 11% | . | -1%
CC(=O)c1c(C)[nH]c(C(=O)OCCOc2ccccc2)c1C | -11% | ? | ? | -5% | ? | -81%
Cc1c(C(=O)N2CCOCC2)sc2ncn(CC(=O)N3CCC(C)CC3)c(=O)c12 | i | . | 10% | 0% | 3% | -14%
Oc1ccc(Cc2ccccc2Cl)c(O)c1 | -27% | -5 | 10% | -15% | ? | ?
COc1ccc(CCNC(=O)c2c[nH]n3c(=O)c(Cc4ccccc4Cl)c(C)nc23)cc1OC | -13% | 59 | . | -2% | 11%[46.1 µM] | -4%
